Values without a mark were called inactive. Activity calls are given as the source filed them. How the calls were made is not given here.
experiment: cell-free Rh123 fluorescence quenching read-out – biochemical, dry powder samples, uHTS hits, counter-screen for mtPTP inhibitor project, dose response (AID 743361); details: Rhodamine 123 fluorescence quenching counterscreen

| SMILES | IC50 |
| --- | --- |
| CC1CCN(CCCC(=O)c2ccc(Br)cc2)CC1 | > 100 µM |
| Cc1ccc(Cl)cc1NC(=O)c1cc(-c2cccc(O)c2)on1 | > 100 µM |
| COc1ccc(Cl)cc1S(=O)(=O)Nc1ccc(CCN2CCN(C)CC2)cc1 | > 100 µM |
| O=S(=O)(Nc1ccc(CN2CCCCC2)cc1)c1cc(Cl)cc(Cl)c1 | > 100 µM |
| Cc1ccc(-c2cc(C(=O)Nc3cccc(Cl)c3)no2)cc1 | > 100 µM |
| COc1ccc(Cl)cc1C(=O)Nc1ccc(CN2CCNCC2)cc1 | > 100 µM |
| O=C(Nc1ccc(Cl)cc1)c1cc(-c2ccccc2)on1 | > 100 µM |
| CN1CCN(c2ccc(NS(=O)(=O)c3cc(Cl)cc(Cl)c3)cc2)CC1 | > 100 µM |
| CC(C)C1CCN(CCCC(=O)c2ccc(Br)cc2)CC1 | 64.6 µM (active) |
| COc1ccc(Cl)cc1C(=O)Nc1ccc(CCN2CCN(C)CC2)cc1 | > 100 µM |
| COc1ccc(Cl)c(C(=O)Nc2ccc(CN3CCCCC3)cc2)c1 | > 100 µM |
| CN1CCN(c2ccc(NC(=O)c3ccc(OCc4ccccc4)cc3)cc2)CC1 | > 100 µM |
| Cc1c(Cl)cccc1NC(=O)c1cc(-c2cccc(O)c2)on1 | > 100 µM |
| O=C(Nc1ccc(Br)cc1)c1cc(C2CC2)on1 | > 100 µM |
| O=C(Nc1ccc(CN2CCCCC2)cc1)c1ccc(Cl)c(OCc2ccccc2)c1 | 28.2 µM (active) |
| O=C(Nc1cccc(Cl)c1)c1cc(-c2ccc(Cl)cc2)on1 | > 100 µM |

— PubChem BioAssay AID743361 (Molecular Libraries Program, Specialized Chemistry Center, …, 2014)
